Assays:
[1] = biological target: BDNF/NT-3 growth factors receptor (Homo sapiens) (UniProt Q16620); conditions: at 10 µM
[2] = biological target: T1, Tyrosine-protein kinase TXK (Homo sapiens) (UniProt P42681); conditions: at 1 µM
T1 sequence (whole entry): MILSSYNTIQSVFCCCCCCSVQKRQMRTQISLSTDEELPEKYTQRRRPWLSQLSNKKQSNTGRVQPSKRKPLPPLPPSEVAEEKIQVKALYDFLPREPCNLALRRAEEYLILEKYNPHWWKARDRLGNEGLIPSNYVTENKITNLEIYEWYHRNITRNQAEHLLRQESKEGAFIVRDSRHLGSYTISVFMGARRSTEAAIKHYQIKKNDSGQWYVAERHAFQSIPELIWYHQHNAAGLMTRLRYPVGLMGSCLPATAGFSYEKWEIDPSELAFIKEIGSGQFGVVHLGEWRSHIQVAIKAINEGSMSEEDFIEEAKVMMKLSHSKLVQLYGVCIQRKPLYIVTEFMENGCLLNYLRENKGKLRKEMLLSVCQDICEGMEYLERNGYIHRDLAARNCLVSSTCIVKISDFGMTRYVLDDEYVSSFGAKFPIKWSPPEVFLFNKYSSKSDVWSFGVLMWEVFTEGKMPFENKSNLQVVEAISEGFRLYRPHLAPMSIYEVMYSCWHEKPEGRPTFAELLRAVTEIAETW

[3] = biological target: T1, Tyrosine-protein kinase TXK (Homo sapiens); conditions: at 10 µM
[4] = biological target: T2, Serine/threonine-protein kinase ULK2 (Homo sapiens) (UniProt Q8IYT8); conditions: at 1 µM
T2 sequence (whole entry): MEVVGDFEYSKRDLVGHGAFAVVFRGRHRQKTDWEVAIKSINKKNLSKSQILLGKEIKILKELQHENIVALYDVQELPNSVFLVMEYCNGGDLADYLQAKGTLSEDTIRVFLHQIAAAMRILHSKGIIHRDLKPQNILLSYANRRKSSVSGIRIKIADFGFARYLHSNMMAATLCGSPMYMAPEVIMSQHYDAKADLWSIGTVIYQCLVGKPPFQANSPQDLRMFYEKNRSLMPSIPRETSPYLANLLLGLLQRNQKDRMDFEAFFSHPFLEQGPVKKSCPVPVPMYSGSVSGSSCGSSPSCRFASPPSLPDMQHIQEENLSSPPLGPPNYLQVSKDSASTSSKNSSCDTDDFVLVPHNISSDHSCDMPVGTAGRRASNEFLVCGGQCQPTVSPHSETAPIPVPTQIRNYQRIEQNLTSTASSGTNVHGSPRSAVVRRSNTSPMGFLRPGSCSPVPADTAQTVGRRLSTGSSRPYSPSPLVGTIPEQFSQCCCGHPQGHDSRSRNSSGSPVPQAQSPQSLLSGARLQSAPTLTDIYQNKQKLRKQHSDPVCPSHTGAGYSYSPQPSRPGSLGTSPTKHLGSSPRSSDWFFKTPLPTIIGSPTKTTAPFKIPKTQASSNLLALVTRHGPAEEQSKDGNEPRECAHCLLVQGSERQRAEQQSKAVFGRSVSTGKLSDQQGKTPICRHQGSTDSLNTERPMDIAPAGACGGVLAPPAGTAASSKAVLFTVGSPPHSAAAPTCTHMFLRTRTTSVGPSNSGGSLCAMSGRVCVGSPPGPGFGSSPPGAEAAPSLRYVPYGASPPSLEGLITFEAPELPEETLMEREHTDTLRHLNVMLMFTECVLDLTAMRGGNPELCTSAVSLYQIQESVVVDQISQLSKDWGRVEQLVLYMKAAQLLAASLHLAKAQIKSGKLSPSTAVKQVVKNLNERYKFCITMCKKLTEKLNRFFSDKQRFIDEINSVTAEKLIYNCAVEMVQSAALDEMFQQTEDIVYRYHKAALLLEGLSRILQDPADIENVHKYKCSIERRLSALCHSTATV

[5] = biological target: T2, Serine/threonine-protein kinase ULK2 (Homo sapiens); conditions: at 10 µM
[6] = biological target: T3, Serine/threonine-protein kinase ULK3 (Homo sapiens) (UniProt Q6PHR2); conditions: at 1 µM
T3 sequence (whole entry): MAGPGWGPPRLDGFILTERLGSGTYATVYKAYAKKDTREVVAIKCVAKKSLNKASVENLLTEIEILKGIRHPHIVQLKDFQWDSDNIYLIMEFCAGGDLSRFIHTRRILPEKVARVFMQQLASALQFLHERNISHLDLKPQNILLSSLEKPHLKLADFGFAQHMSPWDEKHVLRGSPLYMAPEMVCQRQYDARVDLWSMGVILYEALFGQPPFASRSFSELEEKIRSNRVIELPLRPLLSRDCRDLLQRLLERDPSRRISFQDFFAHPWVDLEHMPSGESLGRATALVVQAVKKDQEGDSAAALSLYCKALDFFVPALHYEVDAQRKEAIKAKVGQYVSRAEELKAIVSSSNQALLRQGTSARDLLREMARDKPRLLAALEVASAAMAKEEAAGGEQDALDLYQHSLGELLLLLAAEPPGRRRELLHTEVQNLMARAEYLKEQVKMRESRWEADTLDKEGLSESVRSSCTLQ

[7] = biological target: T3, Serine/threonine-protein kinase ULK3 (Homo sapiens); conditions: at 10 µM
[8] = biological target: Serine/threonine-protein kinase VRK2 (Homo sapiens) (UniProt Q86Y07); conditions: at 1 µM
[9] = biological target: Serine/threonine-protein kinase VRK2 (Homo sapiens) (UniProt Q86Y07); conditions: at 10 µM
[10] = biological target: Serine/threonine-protein kinase WNK2 (Homo sapiens) (UniProt Q9Y3S1); conditions: at 1 µM;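 further: residual WNK2 kinase activity expressed as percent of uninhibited control, assayed in MOPS buffer at pH 7.0 containing EDTA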
Sequence of Serine/threonine-protein kinase WNK2 (Homo sapiens) (Q9Y3S1 whole entry): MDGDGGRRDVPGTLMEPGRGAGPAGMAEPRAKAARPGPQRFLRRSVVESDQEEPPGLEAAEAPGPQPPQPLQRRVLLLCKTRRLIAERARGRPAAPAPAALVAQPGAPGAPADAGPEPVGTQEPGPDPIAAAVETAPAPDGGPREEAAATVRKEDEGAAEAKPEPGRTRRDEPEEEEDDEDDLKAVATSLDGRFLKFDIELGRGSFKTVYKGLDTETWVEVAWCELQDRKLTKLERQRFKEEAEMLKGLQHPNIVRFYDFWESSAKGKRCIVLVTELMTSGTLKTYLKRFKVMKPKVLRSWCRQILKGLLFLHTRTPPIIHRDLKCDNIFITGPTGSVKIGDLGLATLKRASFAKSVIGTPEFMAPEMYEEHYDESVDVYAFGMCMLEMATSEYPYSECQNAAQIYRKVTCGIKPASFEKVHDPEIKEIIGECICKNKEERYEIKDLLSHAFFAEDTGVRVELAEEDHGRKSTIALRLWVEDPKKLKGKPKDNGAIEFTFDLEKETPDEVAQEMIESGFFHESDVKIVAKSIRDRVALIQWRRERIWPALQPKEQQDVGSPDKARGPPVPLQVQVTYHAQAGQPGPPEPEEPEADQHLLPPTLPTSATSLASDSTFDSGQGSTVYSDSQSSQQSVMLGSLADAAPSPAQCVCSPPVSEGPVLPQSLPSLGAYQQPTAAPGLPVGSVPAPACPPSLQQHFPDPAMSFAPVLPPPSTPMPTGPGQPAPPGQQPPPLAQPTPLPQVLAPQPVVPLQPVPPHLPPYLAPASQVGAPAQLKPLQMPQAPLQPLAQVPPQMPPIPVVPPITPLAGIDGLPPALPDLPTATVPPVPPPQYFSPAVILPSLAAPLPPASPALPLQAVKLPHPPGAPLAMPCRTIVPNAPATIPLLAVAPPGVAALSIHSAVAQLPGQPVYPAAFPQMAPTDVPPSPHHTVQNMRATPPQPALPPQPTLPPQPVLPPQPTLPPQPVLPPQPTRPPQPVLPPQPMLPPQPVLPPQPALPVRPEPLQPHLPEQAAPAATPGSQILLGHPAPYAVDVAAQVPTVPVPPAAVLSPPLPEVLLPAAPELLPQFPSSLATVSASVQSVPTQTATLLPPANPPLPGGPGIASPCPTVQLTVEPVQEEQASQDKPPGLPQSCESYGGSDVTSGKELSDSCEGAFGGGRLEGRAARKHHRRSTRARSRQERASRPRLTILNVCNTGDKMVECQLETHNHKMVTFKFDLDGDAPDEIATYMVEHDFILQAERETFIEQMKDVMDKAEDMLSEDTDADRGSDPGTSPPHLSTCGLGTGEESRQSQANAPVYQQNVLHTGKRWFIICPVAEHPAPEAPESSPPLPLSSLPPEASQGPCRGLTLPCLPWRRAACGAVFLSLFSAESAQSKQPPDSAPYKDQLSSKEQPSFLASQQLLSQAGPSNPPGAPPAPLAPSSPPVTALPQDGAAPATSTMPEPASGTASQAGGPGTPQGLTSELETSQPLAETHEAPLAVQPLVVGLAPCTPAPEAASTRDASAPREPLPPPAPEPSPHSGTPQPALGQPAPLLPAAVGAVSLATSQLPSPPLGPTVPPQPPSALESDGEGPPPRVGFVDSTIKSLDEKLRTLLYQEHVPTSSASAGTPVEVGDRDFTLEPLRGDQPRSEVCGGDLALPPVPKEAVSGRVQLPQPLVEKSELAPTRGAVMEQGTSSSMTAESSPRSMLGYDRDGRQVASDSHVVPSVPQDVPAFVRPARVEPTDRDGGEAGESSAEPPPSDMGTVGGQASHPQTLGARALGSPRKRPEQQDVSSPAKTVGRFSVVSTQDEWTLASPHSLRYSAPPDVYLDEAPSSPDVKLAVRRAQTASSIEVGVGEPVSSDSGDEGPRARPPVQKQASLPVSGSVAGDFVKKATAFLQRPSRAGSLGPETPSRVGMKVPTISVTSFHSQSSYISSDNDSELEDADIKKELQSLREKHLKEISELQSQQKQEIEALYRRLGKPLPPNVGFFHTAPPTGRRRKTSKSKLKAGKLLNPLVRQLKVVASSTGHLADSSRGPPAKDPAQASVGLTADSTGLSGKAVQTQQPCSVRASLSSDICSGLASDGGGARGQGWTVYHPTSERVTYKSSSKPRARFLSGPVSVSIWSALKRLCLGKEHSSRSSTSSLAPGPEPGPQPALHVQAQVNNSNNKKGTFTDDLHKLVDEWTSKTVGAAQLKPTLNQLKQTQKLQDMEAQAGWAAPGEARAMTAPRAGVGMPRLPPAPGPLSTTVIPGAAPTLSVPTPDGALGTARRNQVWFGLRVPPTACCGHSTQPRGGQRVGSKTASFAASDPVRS

Sequence of BDNF/NT-3 growth factors receptor (Homo sapiens) (Q16620 32-822 limits assumed): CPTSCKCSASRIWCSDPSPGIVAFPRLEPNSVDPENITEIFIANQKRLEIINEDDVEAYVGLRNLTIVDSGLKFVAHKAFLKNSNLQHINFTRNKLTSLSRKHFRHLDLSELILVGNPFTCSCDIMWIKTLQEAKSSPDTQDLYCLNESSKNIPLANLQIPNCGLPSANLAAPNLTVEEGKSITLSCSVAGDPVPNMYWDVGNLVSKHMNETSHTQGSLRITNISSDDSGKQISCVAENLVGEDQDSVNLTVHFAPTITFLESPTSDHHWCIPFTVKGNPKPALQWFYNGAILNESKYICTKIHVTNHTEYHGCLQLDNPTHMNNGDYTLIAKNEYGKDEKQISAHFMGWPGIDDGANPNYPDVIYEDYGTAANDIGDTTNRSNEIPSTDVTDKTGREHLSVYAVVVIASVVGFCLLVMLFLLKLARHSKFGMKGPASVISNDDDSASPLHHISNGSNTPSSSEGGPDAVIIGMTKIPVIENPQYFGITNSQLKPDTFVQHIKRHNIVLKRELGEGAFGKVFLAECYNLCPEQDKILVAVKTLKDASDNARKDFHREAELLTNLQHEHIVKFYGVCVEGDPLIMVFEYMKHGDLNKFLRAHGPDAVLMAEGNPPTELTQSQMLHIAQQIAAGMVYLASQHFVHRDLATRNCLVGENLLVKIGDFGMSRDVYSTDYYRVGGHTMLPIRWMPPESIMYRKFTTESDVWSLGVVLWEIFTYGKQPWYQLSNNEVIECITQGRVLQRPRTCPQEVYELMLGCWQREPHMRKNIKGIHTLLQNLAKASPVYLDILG
Sequence of Serine/threonine-protein kinase VRK2 (Homo sapiens) (Q86Y07 whole entry): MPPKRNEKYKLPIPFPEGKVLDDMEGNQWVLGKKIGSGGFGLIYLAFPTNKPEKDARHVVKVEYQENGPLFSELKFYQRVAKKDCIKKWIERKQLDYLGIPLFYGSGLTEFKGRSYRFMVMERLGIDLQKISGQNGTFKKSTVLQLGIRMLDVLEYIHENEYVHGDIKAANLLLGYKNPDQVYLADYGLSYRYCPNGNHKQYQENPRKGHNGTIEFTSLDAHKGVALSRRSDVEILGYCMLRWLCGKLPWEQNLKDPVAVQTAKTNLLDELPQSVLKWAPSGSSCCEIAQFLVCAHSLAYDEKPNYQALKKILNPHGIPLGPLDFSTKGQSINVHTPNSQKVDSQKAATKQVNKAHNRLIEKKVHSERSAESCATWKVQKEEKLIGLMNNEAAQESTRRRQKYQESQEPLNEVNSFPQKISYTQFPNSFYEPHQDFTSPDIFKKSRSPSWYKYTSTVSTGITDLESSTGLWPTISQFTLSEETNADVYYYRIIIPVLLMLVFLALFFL

SMILES	residual activity [1] [%]	residual activity [2] [%]	residual activity [3] [%]	residual activity [4] [%]	residual activity [5] [%]	residual activity [6] [%]	residual activity [7] [%]	residual activity [8]	residual activity [9] [%]	residual activity [10]
Cc1cc2ncc(-c3ccccc3)nc2cc1C	53	90	84	104	88	107	96	105% (inactive)	96	99% (inactive)
Cc1nc(-c2ccccc2)c(-c2ccncc2)o1	53	86	88	118	112	104	104	109% (inactive)	103	117% (inactive)
Oc1c2ccccc2c2c3c(cccc13)N=N2	5	58	23	90	45	73	43	78% (inactive)	36	79% (inactive)
O=C(Nc1cccc(Nc2nccc(Nc3cccc(C(F)(F)F)c3)n2)c1)C1CC1	-5	60	15	101	88	97	66	93% (inactive)	85	104% (inactive)
Cn1cc(/C=C2\C(=O)Nc3ccc(S(N)(=O)=O)cc32)c2ccccc21	-12	75	47	43	24	19	4	114% (inactive)	93	111% (inactive)
O=C1NC(=O)c2c1c1c3ccccc3[nH]c1c1[nH]c3cc(Br)ccc3c21	42	89	72	108	95	88	86	95% (inactive)	90	96% (inactive)
Oc1ccc(Nc2nc(-c3ccc(Cl)cc3)cs2)cc1	78	97	79	118	105	96	102	98% (inactive)	102	117% (inactive)
CC#CC(=O)Nc1cc2c(Nc3ccc(F)c(Cl)c3)ncnc2cn1	103	52	14	99	97	116	97	97% (inactive)	92	103% (inactive)
COc1ccc(CNc2nc(N(CCO)CCO)nc3c2ncn3C(C)C)cc1	96	87	89	97	97	81	82	79% (inactive)	46	88% (inactive)
Nc1n[nH]c2nnc(-c3c(-c4ccccc4)nn4ccccc34)cc12	52	77	60	95	96	92	87	89% (inactive)	68	88% (inactive)
O=C(O)c1ccc2c3c1cccc3c(=O)n1c3ccccc3nc21	59	77	60	90	48	91	70	105% (inactive)	89	113% (inactive)
CC(C)n1cnc2/c(=N/c3cccc(Cl)c3)nc(NCCO)[nH]c21	2	68	37	68	31	42	11	71% (inactive)	19	90% (inactive)
Cc1nc2cc3nc(-c4cccs4)cnc3cc2n1C	45	108	75	108	107	106	85	111% (inactive)	84	117% (inactive)
Cc1ccc(NC2=CC(=O)c3sc(C)nc3C2=O)cc1	93	80	83	101	100	96	100	89% (inactive)	88	88% (inactive)
O=c1c2ccccc2[nH]c(=S)n1CCN1CCC(=C(c2ccc(F)cc2)c2ccc(F)cc2)CC1	59	102	80	109	98	107	94	116% (inactive)	99	113% (inactive)
O=C(Nc1cccc(Nc2cc(Nc3cccc(C(F)(F)F)c3)ncn2)c1)C1CC1	37	109	69	103	103	110	94	107% (inactive)	77	103% (inactive)
N#CCCc1ccc2c(c1)-c1[nH]c3ccc([N+](=O)[O-])cc3c1CC(=O)N2	65	26	9	47	21	33	6			

SMILES	residual activity [1] [%]	residual activity [2] [%]	residual activity [3] [%]	residual activity [4] [%]	residual activity [5] [%]	residual activity [6] [%]	residual activity [7] [%]	residual activity [8]	residual activity [9] [%]	residual activity [10]
CC(=O)c1ccc(N2CCOCC2)cc1O	108	85	86	106	90	106	90	107% (inactive)	96	
CC(C)n1cnc2c(NCc3ccccc3)nc(NCCCO)nc21	98	75	74	106	101	95	90	95% (inactive)	69	98% (inactive)
O=C1Nc2cc(Br)ccc2/C1=C1/Nc2ccccc2/C1=N\O	-1	13	23	102	98	55	16	94% (inactive)	90	89% (inactive)
CO[C@H]1[C@@H](OC)C[C@H](C)[C@@H](OC)C2=CC(=O)C=C(NC(=O)/C(C)=C/C=C/[C@H](OC)[C@@H](OC(N)=O)/C(C)=C/[C@@H]1C)C2=O	99	89	103	100	95	88	92	108% (inactive)	96	100% (inactive)
CN(C)c1ccc(/C=C2\C(=O)Nc3ccccc32)cc1	5	108	69	107	70	100	49	113% (inactive)	87	110% (inactive)
NC(=O)c1ccc2[nH]c(-c3ccc(Oc4ccc(Cl)cc4)cc3)nc2c1	101	96	92	97	93	90	87	88% (inactive)	82	90% (inactive)
O=C1Nc2ccccc2/C1=C1/Nc2ccccc2/C1=N\OCCC(O)CO (stereo not given)	0	31	3	98	74	27	5	69% (inactive)	26	71% (inactive)
c1ccc2c(-c3ccncc3)c[nH]c2c1	110	109	97	104	97	104	82	101% (inactive)	88	107% (inactive)
CC[n+]1c(/C=C/N(C)c2ccccc2)n(-c2ccccc2)c2ccc(-c3nc4ccccc4s3)cc21	61	83	51	110	104	112	97	110% (inactive)	99	96% (inactive)
Nc1ccc2ncnc(NCCc3ccc(Oc4ccccc4)cc3)c2c1	58	80	61	121	108	103	87	106% (inactive)	95	110% (inactive)
COc1ccc(C(=O)Nc2sc3c(c2C(N)=O)CCCC3)cc1OC	71	93	73	102	92	99	84	107% (inactive)	85	104% (inactive)
Cc1ccc(S(=O)(=O)/C=C/C#N)cc1	105	79	87	109	104	97	98	91% (inactive)	97	94% (inactive)
Cn1cnc2cc3c(Nc4cccc(Br)c4)ncnc3cc21	68	89	60	106	99	112	74	98% (inactive)	95	105% (inactive)
COc1cc2ncnc(Nc3ccc(NC(=O)c4ccccc4)cc3)c2cc1OC	21	95	82	108	104	99	69	110% (inactive)	55	52% (inactive)
Nc1nc(Nc2ccc(S(N)(=O)=O)cc2)nn1C(=S)Nc1c(F)cccc1F	0	71	32	4	0	0	1	84% (inactive)	37	
O=c1cc(-c2cccc3c2Sc2ccccc2S3)oc(N2CCOCC2)c1	76	91	91	107	101	94	96	97% (inactive)	97	103% (inactive)
